M1 PAM parental: M1 PAM counterscreen hit in parental CHO-K1 cells; activation, % at 3 µM; 360,000 compounds, 0.02% hits; ATP EC20, Fluo-8 calcium fluorescence; 0% at ATP EC20, 100% at ATP max;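 active = activation above the run cutoff, the mean activation of all test compounds plus 3 SD, cut at about 40% in these data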;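 note: peak over basal fluorescence ratio in a 140 s read after ATP addition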
CHRM4 antagonist: blocks acetylcholine activation of human M4 receptor. P08173. inhibition, % at 3 µM. 360,000 compounds, 0.73% hits. AID 624125. CHO-hM4 cells, ACh EC80, Fluo-8 calcium fluorescence;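 active = inhibition above its plate's cutoff, the mean inhibition of sample wells plus 3 SD, cut at about 27% in these data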;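 note: 0% = acetylcholine EC80 with DMSO and 100% = DMSO without agonist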
Target sequence (P08173 whole entry, looked up): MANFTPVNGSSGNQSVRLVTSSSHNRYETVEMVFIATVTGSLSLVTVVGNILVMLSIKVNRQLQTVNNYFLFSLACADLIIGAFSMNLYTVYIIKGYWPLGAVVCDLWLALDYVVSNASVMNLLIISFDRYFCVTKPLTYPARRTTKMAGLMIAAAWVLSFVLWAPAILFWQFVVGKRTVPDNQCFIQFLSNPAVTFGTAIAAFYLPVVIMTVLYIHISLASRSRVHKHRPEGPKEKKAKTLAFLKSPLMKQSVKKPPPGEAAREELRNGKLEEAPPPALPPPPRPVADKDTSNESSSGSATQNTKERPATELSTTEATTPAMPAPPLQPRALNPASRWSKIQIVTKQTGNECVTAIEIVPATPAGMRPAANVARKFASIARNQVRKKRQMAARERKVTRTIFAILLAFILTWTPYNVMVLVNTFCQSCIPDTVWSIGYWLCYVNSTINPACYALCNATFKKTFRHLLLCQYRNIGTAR
M1 ag parental: M1 agonist counterscreen hit in parental CHO-K1 cells. Fluo-8 calcium fluorescence; scaled to maximal ATP response, vehicle zero. activation, % at 3 µM. 360,000 compounds, 0.48% hits. AID 602248; in the data active = activation above about 15%;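 note: untransfected CHO-K1 host cells lacking M1 receptor as counterscreen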
CHO-K1 Ca antag: counter-screen for M1 antagonists: effect in parental CHO-K1 cells; ATP-induced calcium, Fluo-8 fluorescence; inhibition, % at 3 µM; 360,000 compounds, 0.6% hits;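 active = inhibition above a per-plate cutoff, the plate's mean sample inhibition plus 3 SD, cut at about 24% in these data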;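 note: 0% = DMSO plus EC80 ATP and 100% = DMSO alone without ATP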
CHRM4 PAM: potentiates acetylcholine response at human M4 receptor. P08173. CHO-K1 hM4/Gqi5, Fluo-8 calcium fluorescence, ACh EC20; 0% = ACh EC20, 100% = maximal ACh. activation, % at 3 µM. 360,000 compounds, 0.4% hits. AID 624126;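 active = activation above its plate's cutoff, the mean activation of sample wells plus 3 SD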
CHRM4 agonist: CHRM4 agonism in calcium assay. 360,000 compounds, 0.14% hits. CHO-K1 hM4/Gqi5, Fluo-8 calcium fluorescence; vehicle 0%, full acetylcholine response 100%. activation, % at 3 µM. AID 624127. P08173;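 active = activation above the run mean over all test wells plus 3 SD, cut at about 32% in these data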;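 note: peak over basal fluorescence ratio per well then scaled between controls; 0% = DMSO wells and 100% = acetylcholine at EC100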
The depositor's hits bear a star. Compounds with a hit are over-represented: about 2% of the library has one in this group of screens.

`CC(C)Cn1c(=O)c(C(=O)Nc2cnccn2)c(O)c2ccccc21` gave M1 PAM parental -2, CHRM4 antagonist 0, M1 ag parental 0, CHO-K1 Ca antag -1, CHRM4 PAM 7 and CHRM4 agonist 0.
`Cn1c(=O)c2c(O)cc(=O)[nH]c2n(-c2ccccc2)c1=O` gave M1 PAM parental 14, CHRM4 antagonist -1, M1 ag parental 0, CHO-K1 Ca antag -5, CHRM4 PAM 2 and CHRM4 agonist 0.
O=C(Nc1ccccc1)N1CCCC(c2nc(-c3ccc(F)cc3)no2)C1 (stereo not drawn) was read as M1 PAM parental 17, CHRM4 antagonist 0, M1 ag parental 1, CHO-K1 Ca antag -7, CHRM4 PAM 5 and CHRM4 agonist 0.
For Cc1ccc(S(=O)(=O)c2ccc(Oc3cccc(C)c3)cc2)cc1 the results were M1 PAM parental -6, CHRM4 antagonist 5, M1 ag parental 0, CHO-K1 Ca antag -8, CHRM4 PAM -2 and CHRM4 agonist 0.
Cc1ccccc1C(=O)NC1CCN(CC(=O)Nc2ccc3c(c2)OCCO3)CC1 was read as M1 PAM parental 23, CHRM4 antagonist -2, M1 ag parental 1, CHO-K1 Ca antag -16, CHRM4 PAM 2 and CHRM4 agonist 0.
NCCCCCc1nnc(SCC(=O)Nc2cccc(Cl)c2)o1 was read as M1 PAM parental -11, CHRM4 antagonist -2, M1 ag parental 0, CHO-K1 Ca antag -12, CHRM4 PAM 4 and CHRM4 agonist 1.
For O=C(NC(Cc1ccccc1)C(=O)O)/C(=C/c1ccc(Br)cc1)NC(=O)c1ccc(Br)o1 (stereo not drawn) the results were M1 PAM parental -19, CHRM4 antagonist -1, M1 ag parental 0, CHO-K1 Ca antag 1, CHRM4 PAM 19* and CHRM4 agonist 0.
Screening CC(C)(O)[C@@H]1CC[C@@](C)(C2CC[C@]3(C)C2[C@H](O)CC2[C@@]4(C)CC[C@H](O)C(C)(C)C4[C@@H](O[C@H]4O[C@@H](CO)[C@H](O)[C@@H](O)[C@@H]4O[C@@H]4O[C@H](CO)[C@@H](O)[C@H](O)[C@H]4O)C[C@]23C)O1 (stereo in doubt) returned M1 PAM parental -12, CHRM4 antagonist 7, M1 ag parental 0, CHO-K1 Ca antag -1, CHRM4 PAM 14 and CHRM4 agonist 3.
`COC(=O)c1ccc(CSc2ncnc3ccccc23)o1` gave M1 PAM parental -6, CHRM4 antagonist -12, M1 ag parental 0, CHO-K1 Ca antag 25*, CHRM4 PAM 0 and CHRM4 agonist 1.
Screening CCCCN(C(=O)C(C)N1C(=O)c2ccccc2C1=O)c1c(N)n(CCCC)c(=O)[nH]c1=O (stereo not drawn) returned M1 PAM parental -15, CHRM4 antagonist 4, M1 ag parental 0, CHO-K1 Ca antag 1, CHRM4 PAM 7 and CHRM4 agonist 0.
`N#CC(C#N)=C1C=C2C=C(N3CCOCC3)CCC2CC1` (stereo not drawn) gave M1 PAM parental -14, CHRM4 antagonist 29*, M1 ag parental 65*, CHO-K1 Ca antag 23, CHRM4 PAM -25 and CHRM4 agonist 52*.
CN(c1ccccc1)c1ccc(/C=C/[N+](=O)[O-])cc1 was read as M1 PAM parental 2, CHRM4 antagonist 36*, M1 ag parental 20*, CHO-K1 Ca antag 28*, CHRM4 PAM -15 and CHRM4 agonist 16.
Screening CCOc1ncccc1C(=O)Nc1cc(S(=O)(=O)N2CCOCC2)ccc1N1CCCC1 returned M1 PAM parental -9, CHRM4 antagonist -1, M1 ag parental 3, CHO-K1 Ca antag -7, CHRM4 PAM -9 and CHRM4 agonist 14.
CC1(Oc2ccccc2-c2ccno2)CCN(Cc2csc3ccccc23)C1 (stereo not drawn) was read as M1 PAM parental 1, CHRM4 antagonist 33*, M1 ag parental 1, CHO-K1 Ca antag 3, CHRM4 PAM -8 and CHRM4 agonist 1.
`CCOC(=O)C(NC(=O)c1ccc(OC)cc1)(OCC1(CC)COC1)C(F)(F)F` (stereo not drawn) gave M1 PAM parental 8, CHRM4 antagonist -7, M1 ag parental 0, CHO-K1 Ca antag -11, CHRM4 PAM 18* and CHRM4 agonist 0.
For c1ccc(Nc2nc(N3CCNCC3)nc(N3CCOCC3)n2)cc1 the results were M1 PAM parental 5, CHRM4 antagonist -9, M1 ag parental 0, CHO-K1 Ca antag -6, CHRM4 PAM 5 and CHRM4 agonist 1.
For CCCCCCOC(=O)C[N+](C)(C)CCOC1CC2CCC1(C)C2(C)C (stereo not drawn) the results were M1 PAM parental 3, CHRM4 antagonist -6, M1 ag parental 0, CHO-K1 Ca antag -2, CHRM4 PAM 1 and CHRM4 agonist 0.

Screening results from PubChem.
